Test results published in the supplement of paper PMC10849652.
The full data set covers some 7,900 targets. This sample favours those with a hit. About 0.6% of all pairs of compound and target were hits.

Key:
Experiment in all cases: log2 fold change, soluble protein after heating vs DMSO (PISA); higher = thermal stabilisation; K562 cells, 10 uM, 30 min; active = over 0.2 and 3.5 SD of the protein, either way, in both replicates (recomputed)
[1] = compound: COC1=CC=C(C=C1)CN2C=CC3=C2C=C(C=C3)C(=O)NO
How it was run: (§1)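 Values are thermal stability changes relative to control samples and are taken from duplicates. They are stated as log2 fold changes. Before quantification by TMTpro 16plex LC-MS/MS with equalised channel sums, K562 cells at 2×10^6 cells/mL were treated with 10 μM compound for 30 min, heated in aliquots for 3 min across 48°C-58°C, pooled, extracted in PBS with 0.5% NP-40 at 4°C, and centrifuged at 21,000xg for 90 min to give the soluble supernatant.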

filanesib = compound: CON(C)C(=O)N1N=C(c2cc(F)ccc2F)S[C@@]1(CCCN)c1ccccc1 [filanesib]
How it was run: as §1

zotarolimus = compound: CO[C@H]1C[C@@H]2CC[C@@H](C)[C@@](O)(O2)C(=O)C(=O)N2CCCC[C@H]2C(=O)O[C@H]([C@H](C)C[C@@H]2CC[C@H](n3cnnn3)[C@H](OC)C2)CC(=O)[C@H](C)/C=C(\C)[C@@H](O)[C@@H](OC)C(=O)[C@H](C)C[C@H](C)/C=C/C=C/C=C/1C [zotarolimus]
How it was run: as §1

idasanutlin = compound: COc1cc(C(=O)O)ccc1NC(=O)[C@@H]1N[C@@H](CC(C)(C)C)[C@](C#N)(c2ccc(Cl)cc2F)[C@H]1c1cccc(Cl)c1F [idasanutlin]
How it was run: as §1

alisertib = compound: COc1cc(Nc2ncc3c(n2)-c2ccc(Cl)cc2C(c2c(F)cccc2OC)=NC3)ccc1C(=O)O [alisertib]
How it was run: as §1

[2] = compound: COc1cc2nc(-c3cc(F)ccc3O)nc(N[C@@H]3CNC[C@H]3C(C)(C)O)c2cc1OC
How it was run: as §1

gefitinib = compound: COc1cc2ncnc(Nc3ccc(F)c(Cl)c3)c2cc1OCCCN1CCOCC1 [gefitinib]
How it was run: as §1

[3] = compound: COc1cccc2cc(-c3nc([C@H]4CC[C@H](C(=O)O)CC4)n4ncnc(N)c34)[nH]c12
How it was run: as §1

lapatinib = compound: CS(=O)(=O)CCNCc1ccc(-c2ccc3ncnc(Nc4ccc(OCc5cccc(F)c5)c(Cl)c4)c3c2)o1 [lapatinib]
How it was run: as §1

pictilisib = compound: CS(=O)(=O)N1CCN(Cc2cc3nc(-c4cccc5[nH]ncc45)nc(N4CCOCC4)c3s2)CC1 [pictilisib]
How it was run: as §1

[4] = compound: CS(=O)(=O)c1ccc(-c2cnc(N)c(C(=O)Nc3ccccc3)n2)cc1
How it was run: as §1

crizotinib = compound: C[C@@H](Oc1cc(-c2cnn(C3CCNCC3)c2)cnc1N)c1c(Cl)ccc(F)c1Cl [crizotinib]
How it was run: as §1

[5] = compound: C[C@@H]1COCCN1C2=NC(=NC(=C2)C3(CC3)S(=O)(=O)C)C4=C5C=CNC5=CC=C4
How it was run: as §1

[6] = compound: C[C@H](C1=CC=C(C=C1)C(=O)NC2=C3C=CNC3=NC=C2)N
How it was run: as §1

duvelisib = compound: C[C@H](Nc1ncnc2nc[nH]c12)c1cc2cccc(Cl)c2c(=O)n1-c1ccccc1 [duvelisib]
How it was run: as §1

gandotinib = compound: Cc1cc(Nc2cc(CN3CCOCC3)c3nc(C)c(Cc4ccc(Cl)cc4F)n3n2)n[nH]1 [gandotinib]
How it was run: as §1

tozasertib = compound: Cc1cc(Nc2cc(N3CCN(C)CC3)nc(Sc3ccc(NC(=O)C4CC4)cc3)n2)n[nH]1 [tozasertib]
How it was run: as §1

[7] = compound: Cc1cc(SCc2sc(-c3ccc(C(F)(F)F)cc3)nc2C)ccc1OCC(=O)O
How it was run: as §1

doramapimod = compound: Cc1ccc(-n2nc(C(C)(C)C)cc2NC(=O)Nc2ccc(OCCN3CCOCC3)c3ccccc23)cc1 [doramapimod]
How it was run: as §1

ispinesib = compound: Cc1ccc(C(=O)N(CCCN)[C@@H](c2nc3cc(Cl)ccc3c(=O)n2Cc2ccccc2)C(C)C)cc1 [ispinesib]
How it was run: as §1

Measured: log2 fold change

RPS12 (UniProt P25398)
inactive: [1] -0.009 | filanesib 0.018 | zotarolimus -0.026 | idasanutlin 0.048 | alisertib -0.17 | [2] -0.057 | gefitinib -0.02 | [3] -0.159 | lapatinib 0.062 | pictilisib -0.033 | [4] -0.041 | crizotinib 0.078 | [5] -0.098 | [6] 0.165 | duvelisib -0.061 | gandotinib 0.124 | tozasertib -0.003 | [7] -0.011 | doramapimod 0.012 | ispinesib 0.017

RPS27A (UniProt P62979)
inactive: [1] -0.084 | filanesib 0.215 | zotarolimus 0.009 | idasanutlin 0.129 | alisertib -0.041 | [2] -0.066 | gefitinib -0.076 | [3] -0.185 | lapatinib -0.006 | pictilisib -0.13 | [4] 0.05 | crizotinib 0.053 | [5] -0.229 | [6] 0.088 | duvelisib -0.218 | gandotinib 0.347 | tozasertib 0.013 | [7] 0 | doramapimod -0.049 | ispinesib -0.047

RDH13 (UniProt Q8NBN7)
Chain of UniProt Q8NBN7 (Q8NBN7 whole entry, looked up): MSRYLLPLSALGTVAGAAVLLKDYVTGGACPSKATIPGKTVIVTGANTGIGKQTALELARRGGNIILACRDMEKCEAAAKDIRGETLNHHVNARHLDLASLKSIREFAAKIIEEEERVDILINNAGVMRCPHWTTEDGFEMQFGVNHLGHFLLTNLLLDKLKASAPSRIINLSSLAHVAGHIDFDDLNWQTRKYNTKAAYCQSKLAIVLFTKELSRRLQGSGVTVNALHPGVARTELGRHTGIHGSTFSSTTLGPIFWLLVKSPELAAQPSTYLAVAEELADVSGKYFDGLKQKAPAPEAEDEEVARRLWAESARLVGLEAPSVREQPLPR
inactive: [1] 0.056 | filanesib -0.135 | zotarolimus 0.072 | idasanutlin -0.019 | alisertib -0.005 | [2] -0.064 | gefitinib 0.018 | [3] 0.084 | lapatinib 0 | pictilisib 0.042 | [4] 0.04 | crizotinib -0.231 | [5] 0.161 | [6] -0.019 | duvelisib 0.082 | gandotinib -0.08 | tozasertib -0.101 | [7] 0.029 | doramapimod -0.037
active: ispinesib -0.322

RRAS2 isoform 4 (UniProt P62070)
Chain of UniProt P62070 (P62070 whole entry, looked up): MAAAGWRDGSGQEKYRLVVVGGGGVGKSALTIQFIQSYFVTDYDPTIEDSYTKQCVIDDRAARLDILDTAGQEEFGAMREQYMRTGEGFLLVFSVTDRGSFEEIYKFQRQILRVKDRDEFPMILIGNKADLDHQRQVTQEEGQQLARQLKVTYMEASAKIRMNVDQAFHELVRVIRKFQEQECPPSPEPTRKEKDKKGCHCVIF
inactive: [1] 0.004 | filanesib 0.059 | zotarolimus -0.025 | idasanutlin 0.016 | alisertib -0.099 | [2] 0.075 | gefitinib 0.061 | [3] 0.093 | lapatinib 0.017 | pictilisib 0.05 | [4] 0.044 | crizotinib 0.162 | [5] -0.001 | [6] -0.152 | duvelisib -0.002 | gandotinib -0.016 | tozasertib -0.048 | [7] -0.042 | doramapimod 0.012 | ispinesib -0.019

SH3GLB2 (UniProt Q9NR46)
inactive: [1] 0.016 | filanesib 0.085 | zotarolimus 0.052 | idasanutlin 0.061 | alisertib -0.011 | [2] -0.034 | gefitinib -0.004 | [3] -0.018 | lapatinib -0.04 | pictilisib 0.025 | [4] 0.031 | crizotinib -0.104 | [5] -0.101 | [6] 0.013 | duvelisib -0.022 | gandotinib -0.183 | tozasertib 0.014 | [7] 0.073 | doramapimod 0.013 | ispinesib -0.052

SAFB2 (UniProt Q14151)
active: filanesib 0.409
inactive: [1] -0.044 | zotarolimus 0.017 | idasanutlin 0.085 | alisertib -0.045 | [2] -0.046 | gefitinib 0 | [3] -0.037 | lapatinib 0.048 | pictilisib -0.032 | [4] -0.079 | crizotinib -0.016 | [5] -0.316 | [6] 0.164 | duvelisib -0.155 | gandotinib 0.184 | tozasertib -0.027 | [7] 0.006 | doramapimod 0.089 | ispinesib -0.043

RRS1 (UniProt Q15050)
inactive: [1] -0.111 | filanesib 0.593 | zotarolimus 0.033 | idasanutlin 0.262 | alisertib -0.171 | [2] 0.01 | gefitinib 0.005 | [3] -0.169 | lapatinib 0.137 | pictilisib -0.096 | [4] -0.022 | crizotinib 0 | [5] -0.365 | [6] 0.304 | duvelisib -0.181 | gandotinib 0.089 | tozasertib 0.094 | [7] -0.034 | doramapimod 0.235 | ispinesib 0.019

SEC24A (UniProt O95486)
Chain of UniProt O95486 (O95486 whole entry, looked up): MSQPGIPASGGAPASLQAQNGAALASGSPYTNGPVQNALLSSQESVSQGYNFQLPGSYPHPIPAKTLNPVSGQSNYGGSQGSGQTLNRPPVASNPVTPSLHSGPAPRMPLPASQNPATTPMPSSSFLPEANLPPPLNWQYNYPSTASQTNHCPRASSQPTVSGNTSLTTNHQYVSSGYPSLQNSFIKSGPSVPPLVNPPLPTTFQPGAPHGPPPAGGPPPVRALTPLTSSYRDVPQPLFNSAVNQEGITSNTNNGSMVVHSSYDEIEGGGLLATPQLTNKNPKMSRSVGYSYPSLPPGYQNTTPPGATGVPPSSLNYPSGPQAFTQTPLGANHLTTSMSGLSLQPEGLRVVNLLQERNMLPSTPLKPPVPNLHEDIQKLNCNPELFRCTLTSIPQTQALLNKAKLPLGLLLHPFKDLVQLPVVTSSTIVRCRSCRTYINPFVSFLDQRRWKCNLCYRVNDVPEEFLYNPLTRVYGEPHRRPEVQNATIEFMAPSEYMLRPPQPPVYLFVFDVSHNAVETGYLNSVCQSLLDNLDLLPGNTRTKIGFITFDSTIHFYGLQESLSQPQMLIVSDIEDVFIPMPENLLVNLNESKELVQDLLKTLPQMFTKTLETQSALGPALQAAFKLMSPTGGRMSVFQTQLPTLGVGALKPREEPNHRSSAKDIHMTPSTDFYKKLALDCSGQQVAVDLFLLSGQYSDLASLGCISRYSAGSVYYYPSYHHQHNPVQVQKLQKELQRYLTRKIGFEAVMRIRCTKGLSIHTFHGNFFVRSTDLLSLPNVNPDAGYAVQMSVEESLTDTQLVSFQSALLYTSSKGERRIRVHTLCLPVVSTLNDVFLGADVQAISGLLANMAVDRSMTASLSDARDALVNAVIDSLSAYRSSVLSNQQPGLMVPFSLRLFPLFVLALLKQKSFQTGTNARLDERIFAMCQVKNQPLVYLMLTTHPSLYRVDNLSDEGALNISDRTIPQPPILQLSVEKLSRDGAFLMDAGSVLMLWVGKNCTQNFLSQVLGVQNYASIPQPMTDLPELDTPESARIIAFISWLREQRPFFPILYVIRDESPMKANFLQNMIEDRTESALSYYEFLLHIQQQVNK
inactive: [1] 0.029 | filanesib -0.083 | zotarolimus 0.033 | idasanutlin -0.087 | alisertib -0.002 | [2] -0.004 | gefitinib -0.028 | [3] -0.016 | lapatinib -0.021 | pictilisib -0.077 | [4] 0.002 | crizotinib -0.001 | [5] 0.075 | [6] 0.001 | duvelisib 0.038 | gandotinib -0.148 | tozasertib 0.018 | [7] 0.084 | doramapimod -0.029 | ispinesib 0.017

RBM27 (UniProt Q9P2N5)
Chain of UniProt Q9P2N5 (Q9P2N5 whole entry, looked up): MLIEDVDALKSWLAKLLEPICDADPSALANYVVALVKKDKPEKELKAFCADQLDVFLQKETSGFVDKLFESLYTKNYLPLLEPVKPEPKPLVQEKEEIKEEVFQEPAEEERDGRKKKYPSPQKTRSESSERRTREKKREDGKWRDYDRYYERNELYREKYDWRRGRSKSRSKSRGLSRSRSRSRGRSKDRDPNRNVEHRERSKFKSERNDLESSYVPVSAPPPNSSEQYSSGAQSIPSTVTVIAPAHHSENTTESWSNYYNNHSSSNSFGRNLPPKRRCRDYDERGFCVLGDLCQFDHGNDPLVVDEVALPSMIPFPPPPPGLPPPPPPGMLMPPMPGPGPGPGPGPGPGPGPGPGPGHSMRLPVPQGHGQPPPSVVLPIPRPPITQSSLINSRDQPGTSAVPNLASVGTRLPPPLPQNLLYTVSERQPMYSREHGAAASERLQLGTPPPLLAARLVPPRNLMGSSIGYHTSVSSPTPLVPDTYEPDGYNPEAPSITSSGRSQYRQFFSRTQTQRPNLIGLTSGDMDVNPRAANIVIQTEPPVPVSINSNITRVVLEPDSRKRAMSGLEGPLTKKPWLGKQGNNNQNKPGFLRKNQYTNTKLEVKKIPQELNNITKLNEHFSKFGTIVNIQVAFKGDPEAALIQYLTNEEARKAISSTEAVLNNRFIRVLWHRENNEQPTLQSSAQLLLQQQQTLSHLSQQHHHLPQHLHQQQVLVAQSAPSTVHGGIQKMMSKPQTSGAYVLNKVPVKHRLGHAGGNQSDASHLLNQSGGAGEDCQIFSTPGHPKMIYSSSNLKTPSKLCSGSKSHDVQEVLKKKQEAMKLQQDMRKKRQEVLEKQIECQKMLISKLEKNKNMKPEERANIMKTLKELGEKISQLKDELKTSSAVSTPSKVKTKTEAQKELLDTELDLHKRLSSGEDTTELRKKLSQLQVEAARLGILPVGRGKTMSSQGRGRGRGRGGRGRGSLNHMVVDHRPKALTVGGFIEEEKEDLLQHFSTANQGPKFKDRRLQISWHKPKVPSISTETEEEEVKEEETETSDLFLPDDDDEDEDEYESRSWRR
inactive: [1] -0.025 | filanesib 0.094 | zotarolimus 0.027 | idasanutlin 0.075 | alisertib 0.02 | [2] -0.058 | gefitinib 0.057 | [3] 0.018 | lapatinib 0.051 | pictilisib -0.08 | [4] 0.006 | crizotinib 0.021 | [5] 0.026 | [6] -0.174 | duvelisib 0.001 | gandotinib -0.019 | tozasertib 0.027 | [7] 0.09 | doramapimod -0.035 | ispinesib -0.122

RAVER1 (UniProt E9PAU2)
inactive: [1] 0.032 | filanesib -0.244 | zotarolimus 0.258 | idasanutlin 0.024 | alisertib 0.372 | [2] -0.898 | gefitinib 0.082 | [3] -0.099 | lapatinib 0.049 | pictilisib -0.002 | [4] 0.061 | crizotinib 0.049 | [5] 0.188 | [6] -0.381 | duvelisib 0.066 | gandotinib -0.091 | tozasertib 0.264 | [7] 0.132 | doramapimod 0.002 | ispinesib -0.171

RBM25 (UniProt P49756)
Chain of UniProt P49756 (P49756 whole entry, looked up): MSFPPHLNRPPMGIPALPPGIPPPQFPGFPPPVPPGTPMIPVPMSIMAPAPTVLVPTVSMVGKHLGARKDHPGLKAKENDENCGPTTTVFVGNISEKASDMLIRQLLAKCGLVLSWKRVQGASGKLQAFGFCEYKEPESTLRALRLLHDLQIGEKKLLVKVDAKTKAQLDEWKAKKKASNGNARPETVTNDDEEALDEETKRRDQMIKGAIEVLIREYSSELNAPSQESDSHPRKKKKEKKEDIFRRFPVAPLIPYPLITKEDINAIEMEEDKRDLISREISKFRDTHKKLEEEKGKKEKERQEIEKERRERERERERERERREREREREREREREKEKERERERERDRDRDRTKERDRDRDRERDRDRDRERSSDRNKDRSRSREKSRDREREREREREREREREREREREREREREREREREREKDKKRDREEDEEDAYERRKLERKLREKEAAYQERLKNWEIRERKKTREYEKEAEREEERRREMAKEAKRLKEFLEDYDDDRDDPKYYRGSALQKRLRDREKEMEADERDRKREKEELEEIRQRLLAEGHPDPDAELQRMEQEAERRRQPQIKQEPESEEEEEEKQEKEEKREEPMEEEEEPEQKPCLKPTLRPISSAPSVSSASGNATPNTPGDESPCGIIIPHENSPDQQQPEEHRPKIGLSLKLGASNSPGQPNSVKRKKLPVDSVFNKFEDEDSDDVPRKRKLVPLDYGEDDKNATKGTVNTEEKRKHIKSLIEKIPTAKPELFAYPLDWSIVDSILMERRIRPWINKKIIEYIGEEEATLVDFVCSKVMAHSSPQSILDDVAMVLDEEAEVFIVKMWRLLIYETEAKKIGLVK
active: [1] 0.285
inactive: filanesib 0.112 | zotarolimus 0.022 | idasanutlin 0.022 | alisertib -0.044 | [2] -0.035 | gefitinib 0.001 | [3] 0.043 | lapatinib -0.024 | pictilisib 0.052 | [4] -0.071 | crizotinib -0.052 | [5] 0.09 | [6] -0.01 | duvelisib 0.037 | gandotinib -0.166 | tozasertib -0.012 | [7] -0.074 | doramapimod 0.057 | ispinesib -0.049

RPS6KA1 isoform 2 (UniProt Q15418)
Chain of UniProt Q15418 (Q15418 whole entry, looked up): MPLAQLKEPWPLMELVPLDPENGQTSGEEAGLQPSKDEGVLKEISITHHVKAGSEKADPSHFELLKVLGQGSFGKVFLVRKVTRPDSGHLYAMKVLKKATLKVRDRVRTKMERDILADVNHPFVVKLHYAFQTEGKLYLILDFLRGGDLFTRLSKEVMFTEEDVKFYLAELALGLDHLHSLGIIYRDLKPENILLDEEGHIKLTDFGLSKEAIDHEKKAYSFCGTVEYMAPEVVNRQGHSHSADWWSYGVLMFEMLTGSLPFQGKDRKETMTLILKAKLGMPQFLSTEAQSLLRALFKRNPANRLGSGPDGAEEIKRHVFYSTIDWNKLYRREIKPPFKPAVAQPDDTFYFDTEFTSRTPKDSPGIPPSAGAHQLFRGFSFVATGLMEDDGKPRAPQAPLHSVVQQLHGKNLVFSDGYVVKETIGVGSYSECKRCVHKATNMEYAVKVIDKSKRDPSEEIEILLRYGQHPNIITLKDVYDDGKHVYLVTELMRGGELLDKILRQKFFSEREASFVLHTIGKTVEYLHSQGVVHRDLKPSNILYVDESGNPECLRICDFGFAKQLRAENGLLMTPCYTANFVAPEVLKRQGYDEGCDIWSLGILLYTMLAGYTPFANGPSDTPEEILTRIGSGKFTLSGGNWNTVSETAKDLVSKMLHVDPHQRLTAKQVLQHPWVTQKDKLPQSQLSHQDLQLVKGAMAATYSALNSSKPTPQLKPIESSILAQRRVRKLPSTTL
inactive: [1] 0.087 | filanesib -0.022 | zotarolimus 0.025 | idasanutlin -0.016 | alisertib -0.01 | [2] -0.202 | gefitinib -0.062 | [3] 0 | lapatinib 0.013 | pictilisib -0.053 | [4] 0 | crizotinib -0.259 | [5] 0.138 | [6] -0.066 | duvelisib 0.03 | gandotinib -0.199 | tozasertib 0.002 | [7] 0.066 | doramapimod -0.026 | ispinesib 0.021

SERPINA7 (UniProt P05543)
inactive: [1] -0.213 | filanesib 0.251 | zotarolimus -0.206 | idasanutlin 0.071 | alisertib 0.052 | [2] 0.008 | gefitinib -0.157 | [3] 0.381 | lapatinib -0.017 | pictilisib -0.088 | [4] -0.16 | crizotinib 0.133 | [5] -0.095 | [6] 0.257 | duvelisib -0.201 | gandotinib -0.02 | tozasertib -0.046 | [7] -0.158 | doramapimod 0.217 | ispinesib 0.068

RMC1 (UniProt Q96DM3)
Chain of UniProt Q96DM3 (Q96DM3 whole entry, looked up): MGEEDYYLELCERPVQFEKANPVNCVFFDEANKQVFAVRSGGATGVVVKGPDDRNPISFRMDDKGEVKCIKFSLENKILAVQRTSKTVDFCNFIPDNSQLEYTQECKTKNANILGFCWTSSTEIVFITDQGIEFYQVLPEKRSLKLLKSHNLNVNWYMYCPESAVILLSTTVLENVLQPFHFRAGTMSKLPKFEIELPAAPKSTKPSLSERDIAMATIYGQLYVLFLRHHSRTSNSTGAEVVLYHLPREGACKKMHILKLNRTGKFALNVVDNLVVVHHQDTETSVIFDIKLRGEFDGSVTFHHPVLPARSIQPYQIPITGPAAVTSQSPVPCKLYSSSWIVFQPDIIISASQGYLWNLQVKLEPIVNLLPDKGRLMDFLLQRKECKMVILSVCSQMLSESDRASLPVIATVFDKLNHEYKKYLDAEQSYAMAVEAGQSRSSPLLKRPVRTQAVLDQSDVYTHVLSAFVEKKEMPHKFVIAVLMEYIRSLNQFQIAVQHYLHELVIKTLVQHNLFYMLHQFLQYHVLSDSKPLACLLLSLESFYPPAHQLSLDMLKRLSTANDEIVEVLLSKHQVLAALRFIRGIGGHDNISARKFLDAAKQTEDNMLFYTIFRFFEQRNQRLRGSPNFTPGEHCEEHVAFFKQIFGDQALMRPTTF
inactive: [1] -0.002 | filanesib -0.058 | zotarolimus -0.015 | idasanutlin -0.047 | alisertib -0.059 | [2] -0.006 | gefitinib 0.045 | [3] 0.044 | lapatinib -0.029 | pictilisib -0.105 | [4] 0.021 | [5] 0.061 | [6] -0.012 | duvelisib -0.005 | gandotinib 0.027 | tozasertib 0.026 | [7] 0.066 | doramapimod 0.038
active: crizotinib -0.509 | ispinesib -0.254

RCC1 isoform 2 (UniProt P18754)
active: [4] 0.418
inactive: [1] 0.106 | filanesib -0.058 | zotarolimus 0.083 | idasanutlin 0 | alisertib 0.022 | [2] -0.038 | gefitinib 0.087 | [3] 0.021 | lapatinib 0 | pictilisib -0.005 | crizotinib -0.032 | [5] 0.13 | [6] -0.04 | duvelisib 0.158 | gandotinib -0.1 | tozasertib -0.002 | [7] 0.154 | doramapimod -0.008 | ispinesib -0.007

RHEB (UniProt Q15382)
inactive: [1] -0.007 | filanesib -0.08 | zotarolimus 0.016 | idasanutlin -0.049 | alisertib -0.03 | [2] 0.032 | gefitinib 0.015 | [3] 0.057 | lapatinib 0.005 | pictilisib 0.029 | [4] -0.001 | crizotinib 0.038 | [5] 0.096 | [6] -0.041 | duvelisib 0.021 | gandotinib -0.097 | tozasertib -0.025 | [7] -0.009 | doramapimod -0.018 | ispinesib 0.042
